# This excerpt belongs to a sample that is enriched for the strongest signals.
# Assays:
# Assay in all cases: glycan array binding signal (z-score within array); higher = stronger binding
# [1] = tested on: Neu5Ac(a2-6)Gal(b1-4)GlcNAc(b1-2)Man(a1-3)[GlcNAc(b1-2)Man(a1-6)]Man(b1-4)GlcNAc(b1-4)GlcNAc; conditions: glycan notation: IUPAC condensed, linker removed
# How it was run: (§1)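 The Consortium for Functional Glycomics database supplied 3228 glycan arrays, of which those lacking an available protein sequence were dropped. The binding signal, a within-array Z-score, was averaged across arrays of the same protein sequence and across linkers. Negative scores can be read as non-binding.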
# [2] = tested on: Neu5Ac(a2-6)Gal(b1-4)GlcNAc(b1-2)Man(a1-6)[Man(a1-3)]Man(b1-4)GlcNAc(b1-4)GlcNAc; conditions: glycan notation: IUPAC condensed, linker removed
# How it was run: as §1
# [3] = tested on: Neu5Ac(a2-6)Gal(b1-4)GlcNAc(b1-2)Man(a1-3)[GlcNAc(b1-2)Man(b1-4)GlcNAc(b1-2)Man(a1-6)]Man(b1-4)GlcNAc(b1-4)GlcNAc; conditions: glycan notation: IUPAC condensed, linker removed
# How it was run: as §1
# [4] = tested on: Neu5Ac(a2-6)Gal(b1-4)GlcNAc(b1-2)Man(a1-3)[Neu5Ac(a2-6)Gal(b1-4)GlcNAc(b1-2)Man(a1-6)]Man(b1-4)GlcNAc(b1-4)[Fuc(a1-6)]GlcNAc; conditions: glycan notation: IUPAC condensed, linker removed
# How it was run: as §1
# [5] = tested on: Neu5Ac(a2-6)Gal(b1-4)GlcNAc(b1-2)Man(a1-3)[GlcNAc(b1-4)][Neu5Ac(a2-6)Gal(b1-4)GlcNAc(b1-2)Man(a1-6)]Man(b1-4)GlcNAc(b1-4)GlcNAc; conditions: glycan notation: IUPAC condensed, linker removed
# How it was run: as §1
# [6] = tested on: Neu5Ac(a2-6)Gal(b1-4)GlcNAc(b1-2)Man(a1-3)[Man(a1-6)]Man(b1-4)GlcNAc(b1-4)GlcNAc; conditions: glycan notation: IUPAC condensed, linker removed
# How it was run: as §1
# [7] = tested on: Neu5Ac(a2-6)Gal(b1-4)GlcNAc(b1-2)Man(a1-3)[Neu5Ac(a2-6)Gal(b1-4)GlcNAc(b1-2)Man(a1-6)]Man(b1-4)GlcNAc(b1-4)GlcNAc; conditions: glycan notation: IUPAC condensed, linker removed
# How it was run: as §1
# [8] = tested on: Neu5Ac(a2-6)Gal(b1-4)GlcNAc(b1-2)Man(a1-6)Man(b1-4)GlcNAc(b1-4)GlcNAc; conditions: glycan notation: IUPAC condensed, linker removed
# How it was run: as §1
# [9] = tested on: Neu5Ac(a2-6)Gal(b1-4)GlcNAc(b1-2)Man(a1-6)[GlcNAc(b1-2)Man(a1-3)]Man(b1-4)GlcNAc(b1-4)GlcNAc; conditions: glycan notation: IUPAC condensed, linker removed; mutation: R125K
# How it was run: as §1
# [10] = tested on: Neu5Ac(a2-6)Gal(b1-4)GlcNAc(b1-2)Man(a1-6)[Gal(b1-4)GlcNAc(b1-2)Man(a1-3)]Man(b1-4)GlcNAc(b1-4)GlcNAc; conditions: glycan notation: IUPAC condensed, linker removed
# How it was run: as §1
# CHI3L1 (Homo sapiens), P36222, sequence (P36222 whole entry): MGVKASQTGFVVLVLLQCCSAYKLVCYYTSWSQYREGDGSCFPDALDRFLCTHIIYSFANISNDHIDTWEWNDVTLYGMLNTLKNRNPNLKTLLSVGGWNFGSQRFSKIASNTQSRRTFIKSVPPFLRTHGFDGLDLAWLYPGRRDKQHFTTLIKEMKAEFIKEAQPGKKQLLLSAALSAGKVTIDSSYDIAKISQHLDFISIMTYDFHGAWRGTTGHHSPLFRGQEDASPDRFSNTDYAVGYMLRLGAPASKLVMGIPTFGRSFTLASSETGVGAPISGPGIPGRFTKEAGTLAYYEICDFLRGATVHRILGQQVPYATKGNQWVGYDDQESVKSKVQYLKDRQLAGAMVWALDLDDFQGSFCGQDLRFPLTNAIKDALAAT
# PILRa (Mus musculus), Q2YSF3, sequence (Q2YSF3 entry or part of it): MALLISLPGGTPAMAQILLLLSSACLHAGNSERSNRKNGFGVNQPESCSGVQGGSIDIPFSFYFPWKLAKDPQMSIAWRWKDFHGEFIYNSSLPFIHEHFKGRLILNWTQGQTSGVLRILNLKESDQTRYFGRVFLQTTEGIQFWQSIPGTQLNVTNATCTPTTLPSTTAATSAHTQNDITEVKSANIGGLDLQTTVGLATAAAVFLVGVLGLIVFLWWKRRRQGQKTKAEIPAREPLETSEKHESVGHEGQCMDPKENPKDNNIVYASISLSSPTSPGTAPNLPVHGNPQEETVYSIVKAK
# Aggrecan (Rattus norvegicus), NP_071526, sequence (chain, as listed by the source): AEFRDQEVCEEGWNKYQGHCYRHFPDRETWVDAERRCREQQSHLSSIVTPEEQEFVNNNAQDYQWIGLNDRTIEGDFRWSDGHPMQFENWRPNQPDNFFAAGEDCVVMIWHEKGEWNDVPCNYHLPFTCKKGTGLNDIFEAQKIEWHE
# SRLC (Mus musculus), Q8VIF6, sequence (Q8VIF6 other isoform, or with tags, fused parts or gaps): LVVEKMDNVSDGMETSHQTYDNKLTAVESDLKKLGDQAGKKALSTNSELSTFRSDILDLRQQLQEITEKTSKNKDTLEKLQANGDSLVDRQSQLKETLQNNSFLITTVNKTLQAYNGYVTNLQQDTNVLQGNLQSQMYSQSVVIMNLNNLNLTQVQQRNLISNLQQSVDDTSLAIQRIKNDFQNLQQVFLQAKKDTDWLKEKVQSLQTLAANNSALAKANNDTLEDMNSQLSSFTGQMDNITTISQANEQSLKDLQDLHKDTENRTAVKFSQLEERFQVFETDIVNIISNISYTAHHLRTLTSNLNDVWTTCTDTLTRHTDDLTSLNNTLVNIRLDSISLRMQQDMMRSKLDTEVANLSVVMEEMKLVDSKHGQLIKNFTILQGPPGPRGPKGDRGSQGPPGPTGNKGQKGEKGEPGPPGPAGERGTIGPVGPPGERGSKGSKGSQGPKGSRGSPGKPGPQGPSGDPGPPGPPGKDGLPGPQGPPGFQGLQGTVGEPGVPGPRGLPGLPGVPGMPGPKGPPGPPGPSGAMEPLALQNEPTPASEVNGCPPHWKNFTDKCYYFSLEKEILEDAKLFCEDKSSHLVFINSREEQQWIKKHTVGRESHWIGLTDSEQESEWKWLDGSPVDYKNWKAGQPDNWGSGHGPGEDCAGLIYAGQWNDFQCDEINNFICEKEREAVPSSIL
# CHT (Homo sapiens), sequence (chain, as listed by the source): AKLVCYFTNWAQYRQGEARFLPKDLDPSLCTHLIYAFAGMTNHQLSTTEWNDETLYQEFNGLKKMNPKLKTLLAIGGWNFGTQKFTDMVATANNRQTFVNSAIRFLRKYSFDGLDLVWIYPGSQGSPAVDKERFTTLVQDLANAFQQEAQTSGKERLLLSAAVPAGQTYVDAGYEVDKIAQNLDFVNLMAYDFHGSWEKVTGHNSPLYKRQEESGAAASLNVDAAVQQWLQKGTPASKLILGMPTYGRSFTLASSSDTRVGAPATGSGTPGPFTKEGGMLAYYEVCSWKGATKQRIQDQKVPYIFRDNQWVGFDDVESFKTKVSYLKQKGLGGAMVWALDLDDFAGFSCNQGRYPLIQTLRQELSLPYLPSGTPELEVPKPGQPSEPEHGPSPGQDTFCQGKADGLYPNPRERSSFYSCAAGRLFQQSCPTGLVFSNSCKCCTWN
# C3b (Homo sapiens), P01024, sequence (P01024 23-667): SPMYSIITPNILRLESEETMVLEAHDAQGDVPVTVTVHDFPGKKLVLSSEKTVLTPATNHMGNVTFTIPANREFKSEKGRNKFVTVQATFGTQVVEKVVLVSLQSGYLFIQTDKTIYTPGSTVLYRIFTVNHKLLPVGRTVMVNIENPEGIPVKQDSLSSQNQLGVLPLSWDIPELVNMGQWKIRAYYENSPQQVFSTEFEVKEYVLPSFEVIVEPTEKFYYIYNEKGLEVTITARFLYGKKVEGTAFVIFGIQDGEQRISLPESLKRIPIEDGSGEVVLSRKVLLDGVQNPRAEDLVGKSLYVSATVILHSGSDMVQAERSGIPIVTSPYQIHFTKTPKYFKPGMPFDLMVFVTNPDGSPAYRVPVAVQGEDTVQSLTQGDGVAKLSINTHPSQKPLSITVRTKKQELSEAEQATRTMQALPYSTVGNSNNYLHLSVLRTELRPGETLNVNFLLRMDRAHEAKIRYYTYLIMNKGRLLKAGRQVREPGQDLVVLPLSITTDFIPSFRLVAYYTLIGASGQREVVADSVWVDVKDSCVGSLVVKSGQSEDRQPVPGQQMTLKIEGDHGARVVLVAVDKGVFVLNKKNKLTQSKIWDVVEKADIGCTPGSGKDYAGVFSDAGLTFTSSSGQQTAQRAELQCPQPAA
substance,measurement,setting,value
"Aggrecan (Rattus norvegicus), NP_071526",glycan array binding signal (z-score),[1],-0.152
same,glycan array binding signal (z-score),[2],-0.224
"CHI3L1 (Homo sapiens), P36222",glycan array binding signal (z-score),[3],-0.028
same,glycan array binding signal (z-score),[4],-0.039
MpAFP RI GFP (Marinomonas primoryensis),glycan array binding signal (z-score),[5],-0.435
same,glycan array binding signal (z-score),[6],0.118
same,glycan array binding signal (z-score),[4],2.72
"C3b (Homo sapiens), P01024",glycan array binding signal (z-score),[7],0.001
"SRLC (Mus musculus), Q8VIF6",glycan array binding signal (z-score),[7],-0.158
CHT (Homo sapiens),glycan array binding signal (z-score),"[7]; mutation: D138V, E140I",0.642
"Siglec-8 (Homo sapiens), Q9NYZ4",glycan array binding signal (z-score),[8],-0.178
same,glycan array binding signal (z-score),[8]; mutation: R125K,0.093
same,glycan array binding signal (z-score),[9],-0.193
"PILRa (Mus musculus), Q2YSF3",glycan array binding signal (z-score),[8],-0.195
same,glycan array binding signal (z-score),[10],1.22

# Reference: the supplement of paper PMC8728848
